SMILES strings stand for the structures. Unmarked numbers belong to inactive results. For some of these results: Measured potencies and affinities stand elsewhere. The source made the active and inactive calls. Unless noted, no rule for the calls is given here.

Assay [1] is described as follows: antimalarial activity against Dd2 strain (AID 2302;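 active = growth inhibition above 50% at the single 2 µM test dose, taken to imply half-maximal potency below 2 µM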;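 also: 0% = DMSO untreated growth and 100% = chloroquine plus artemisinin killed control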). The note with it: P. falciparum Dd2 in RBCs, LDH growth readout, 72 h; at 2 µM; active compounds read high.
The nature of assay [2]: HepG2 cytotoxicity, primary screen, cytotoxicity control for P. falciparum antimalarial project, cell-based, ATP luminescence (AID 2303;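 active = inhibition above 50%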;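 also: 0% = DMSO wells and 100% = digitonin-killed cells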). To be noted: HepG2 viability, 24-48 h, at 10 µM, active compounds read high.
In assay [3] the target is L-lactate dehydrogenase (Plasmodium falciparum (isolate CDC / Honduras)) (UniProt Q27743). The assay can be described thus: PfLDH activity inhibition – cell lysate, 3D7 strain, counter-screen for P. falciparum growth inhibition project (AID 2304).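 Also: 0% = vehicle and 100% = reference inhibitor.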 The note with it: P. falciparum 3D7 crude extract, LDH APAD/NBT absorbance; at 2 µM; active compounds read high.
Assay [4] can be described thus: inhibition of 3D7 malaria parasite growth – strain 3D7 (AID 2306).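 Also: 0% = DMSO wells and 100% = chloroquine plus artemisinin control wells.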 To be noted: P. falciparum 3D7 erythrocytic growth, LDH absorbance, 72 h; at 2 µM; active compounds read high.
The target of assay [5] is Calcium-dependent protein kinase 1 (Plasmodium falciparum (isolate 3D7)) (UniProt P62344). The assay can be described thus: PfCDPK1 kinase inhibitors, biochemical, TCAMS library (AID 1159585; cut-off not given, nearly all actives have IC50 up to about 0.98 µM;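 also: inhibitors leave more ATP so luminescence rises with inhibition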). The note with it: recombinant PfCDPK1, Kinase-Glo ATP depletion luminescence.
The target of assay [6] is Plasmodium falciparum protein kinase 6 (PK6, PF3D7_1337100) (UniProt Q8IDW1). The assay can be described thus: PfPK6 kinase inhibitors, biochemical, TCAMS library (AID 1159586). The note with it: recombinant PfPK6, Kinase-Glo ATP depletion luminescence.
Assay [7] deals with Protein kinase 7 (PK7), Plasmodium falciparum 3D7 (PF3D7_0213400) (UniProt Q7YTF7). Briefly: inhibition of Plasmodium PK7 catalytic activity – biochemical, TCAMS antimalarial set, Kinase-Glo luminescence (AID 1159587). The note with it: recombinant PfPK7, Kinase-Glo ATP depletion luminescence.
Assay [8] addresses Calcium-dependent protein kinase 4 (Plasmodium falciparum (isolate 3D7)) (UniProt Q8IBS5). The assay can be described thus: PfCDPK4 kinase inhibitors, biochemical, TCAMS library (AID 1159588; cut-off not given, nearly all actives have IC50 up to about 0.91 µM). The note with it: recombinant PfCDPK4, Kinase-Glo ATP depletion luminescence.

Sequence of Plasmodium falciparum protein kinase 6 (PK6, PF3D7_1337100) (Q8IDW1 1-305): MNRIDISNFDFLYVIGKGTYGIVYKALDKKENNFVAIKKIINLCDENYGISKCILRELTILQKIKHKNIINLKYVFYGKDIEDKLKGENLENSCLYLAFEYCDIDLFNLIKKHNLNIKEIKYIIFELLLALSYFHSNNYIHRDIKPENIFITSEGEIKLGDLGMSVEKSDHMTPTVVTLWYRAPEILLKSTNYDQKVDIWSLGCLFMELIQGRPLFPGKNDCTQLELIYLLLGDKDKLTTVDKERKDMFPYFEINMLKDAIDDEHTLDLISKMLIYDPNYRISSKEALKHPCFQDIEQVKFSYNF
Sequence of L-lactate dehydrogenase (Plasmodium falciparum (isolate CDC / Honduras)) (Q27743 whole entry, looked up): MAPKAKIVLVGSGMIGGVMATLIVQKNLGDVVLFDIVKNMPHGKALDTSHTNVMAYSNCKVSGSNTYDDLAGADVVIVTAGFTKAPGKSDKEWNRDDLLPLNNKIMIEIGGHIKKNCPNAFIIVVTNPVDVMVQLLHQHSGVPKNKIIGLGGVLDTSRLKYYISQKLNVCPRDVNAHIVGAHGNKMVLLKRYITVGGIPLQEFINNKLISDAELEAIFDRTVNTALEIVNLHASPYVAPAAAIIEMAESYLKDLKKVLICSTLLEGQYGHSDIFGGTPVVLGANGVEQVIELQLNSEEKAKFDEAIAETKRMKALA
Sequence of Calcium-dependent protein kinase 4 (Plasmodium falciparum (isolate 3D7)) (Q8IBS5 whole entry, looked up): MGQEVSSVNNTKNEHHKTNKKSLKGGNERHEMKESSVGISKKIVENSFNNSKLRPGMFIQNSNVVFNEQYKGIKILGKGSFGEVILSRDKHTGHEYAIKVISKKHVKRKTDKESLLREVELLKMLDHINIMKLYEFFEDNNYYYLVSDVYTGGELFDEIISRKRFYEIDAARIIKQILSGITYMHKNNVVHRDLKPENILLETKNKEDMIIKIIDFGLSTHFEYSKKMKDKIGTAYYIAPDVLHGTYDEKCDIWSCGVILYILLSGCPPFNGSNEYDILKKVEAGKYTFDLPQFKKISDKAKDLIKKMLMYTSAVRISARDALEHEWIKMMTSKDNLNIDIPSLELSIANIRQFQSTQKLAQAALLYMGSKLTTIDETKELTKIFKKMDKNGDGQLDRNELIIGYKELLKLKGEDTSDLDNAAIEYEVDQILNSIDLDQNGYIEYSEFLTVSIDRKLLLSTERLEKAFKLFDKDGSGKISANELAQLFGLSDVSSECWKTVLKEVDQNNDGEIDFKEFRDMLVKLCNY
Sequence of Protein kinase 7 (PK7), Plasmodium falciparum 3D7 (PF3D7_0213400) (Q7YTF7 1-343): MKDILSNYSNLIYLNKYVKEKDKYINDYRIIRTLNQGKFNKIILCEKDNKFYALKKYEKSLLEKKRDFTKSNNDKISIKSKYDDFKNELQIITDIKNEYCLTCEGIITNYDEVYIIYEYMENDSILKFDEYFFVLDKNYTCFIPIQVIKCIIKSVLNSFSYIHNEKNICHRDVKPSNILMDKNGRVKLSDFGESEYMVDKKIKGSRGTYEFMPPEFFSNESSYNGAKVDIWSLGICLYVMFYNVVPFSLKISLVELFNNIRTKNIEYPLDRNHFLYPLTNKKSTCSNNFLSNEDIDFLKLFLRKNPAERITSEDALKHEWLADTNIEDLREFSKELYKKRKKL
Sequence of Calcium-dependent protein kinase 1 (Plasmodium falciparum (isolate 3D7)) (P62344 whole entry, looked up): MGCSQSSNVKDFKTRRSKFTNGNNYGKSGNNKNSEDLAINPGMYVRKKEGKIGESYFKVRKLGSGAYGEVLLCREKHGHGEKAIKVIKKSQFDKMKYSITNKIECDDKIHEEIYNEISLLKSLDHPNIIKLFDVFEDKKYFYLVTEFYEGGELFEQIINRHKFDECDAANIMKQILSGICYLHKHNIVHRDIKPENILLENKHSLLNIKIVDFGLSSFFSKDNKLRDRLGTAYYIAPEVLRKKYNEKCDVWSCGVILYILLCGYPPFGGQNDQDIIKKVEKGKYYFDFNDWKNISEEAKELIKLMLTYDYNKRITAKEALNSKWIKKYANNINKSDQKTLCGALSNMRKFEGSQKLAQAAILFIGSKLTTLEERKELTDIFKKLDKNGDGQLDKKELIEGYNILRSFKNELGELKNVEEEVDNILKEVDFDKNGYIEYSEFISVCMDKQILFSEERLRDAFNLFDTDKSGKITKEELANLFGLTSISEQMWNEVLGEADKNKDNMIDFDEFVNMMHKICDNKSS

As for `O=C(Nc1ccc(-c2ccccc2)cc1)Nc1cccc(OCCN2CCCC2)c1`, the results for the growth inhibition in assay [1] and in assay [4] were 14% and 94% (active), respectively. Besides, the results for the inhibition in assay [2] and in assay [3] were 11% and -2%, respectively. Moreover, the result in assay [5], in assay [6], in assay [7] and in assay [8] was inactive.

As to `Cc1cc(C2CCN(CCCCNC(=O)c3ccc(NC(=O)c4ccc(Cl)cc4)cc3)CC2)c(C)cc1OCCN(C)C`, the results for the growth inhibition in assay [1] and in assay [4] were 77% (active) and 100% (active), respectively. Besides, the results for the inhibition in assay [2] and in assay [3] were 18% and -1%, respectively. Also, the result in assay [5], in assay [6], in assay [7] and in assay [8] was inactive.

Regarding `Cn1cncc1C(=O)Nc1cccc(-c2ccc(-c3nc4ccc(C(F)(F)F)cc4[nH]3)cc2)c1`, the growth inhibition is 98% (active) in assay [1] and 97% (active) in assay [4]. The inhibition in assay [2] was 4%; in assay [3] it was 1%. The result in assay [5], in assay [6], in assay [7] and in assay [8] was inactive.

For the compound `COc1c(C2CCN(CCCCNC(=O)c3ccc(-c4ccc(Cl)cc4)c(OCCN(C)C)c3)CC2)ccc2c1CCCC2`, the growth inhibition was 86% (active) in assay [1] and 101% (active) in assay [4]. Moreover, the inhibition in assay [2] is 100% (active); in assay [3], 2%. Besides, the result in assay [5], in assay [6], in assay [7] and in assay [8] was inactive.

Turning to `CCOC(=O)C1=C(C)NC2=C(C(=O)CC(C)(C)C2)C1c1ccc(Cl)cc1` (stereo not given), the values for the growth inhibition in assay [1] and in assay [4] were 84% (active) and 96% (active), respectively. Further, the inhibition in assay [2] is 4%; in assay [3], 1%. Moreover, the result in assay [5], in assay [6], in assay [7] and in assay [8] was inactive.

Turning to `COc1ccc2nc(C)cc(NN=Cc3ccc([N+](=O)[O-])o3)c2c1`, the growth inhibition in assay [1] and in assay [4] was 100% (active) throughout. In addition, the results for the inhibition in assay [2] and in assay [3] were 18% and -5%, respectively. Further, the outcome in assay [5], in assay [6], in assay [7] and in assay [8] was inactive.

Regarding `OC(CNc1ccnc(Nc2ccccc2)n1)c1ccc(C(F)(F)F)cc1` (stereo not given), the growth inhibition in assay [1] was 39%; in assay [4], 101% (active). For the same compound, the values for the inhibition in assay [2] and in assay [3] were 3% and -2%, respectively. Also, the result in assay [5], in assay [6], in assay [7] and in assay [8] was inactive.

Take `COc1cc2c(Nc3cccc(NC(=O)c4ccccc4)c3)ncnc2cc1OCCCN1CCOCC1`: the growth inhibition in assay [1] is 100% (active); in assay [4] it was 101% (active). Besides, the values for the inhibition in assay [2] and in assay [3] were -14% and 5%, respectively. In addition, the result in assay [5], in assay [6], in assay [7] and in assay [8] was inactive.

As for `O=C(Nc1cccc(F)c1)NC1CCN(CCCCCNC(=O)[C@@H]2C[C@H]2c2ccc(Cl)c(Cl)c2)CC1`, the growth inhibition in assay [1] is 12%; in assay [4], 101% (active). Also, the inhibition in assay [2] is 41%; in assay [3], 4%. Moreover, the outcome in assay [5], in assay [6], in assay [7] and in assay [8] was inactive.

Consider `O=C(Nc1cccc(Oc2ccccc2)c1)N[C@H]1CCN(Cc2ccc(OCCCN3CCCCC3)cc2)C1`, for which the growth inhibition in assay [1] was 70% (active); in assay [4], 101% (active). Besides, the inhibition in assay [2] was 94% (active); in assay [3], -2%. The outcome in assay [5], in assay [6], in assay [7] and in assay [8] was inactive.

For `CN(C)Cc1ccc(-c2cccc(Nc3nccc(NCC(O)c4ccccc4)n3)c2)cc1` (stereo not given), the growth inhibition in assay [1] is 100% (active); in assay [4], 102% (active). The inhibition in assay [2] is 74% (active); in assay [3], -1%. Moreover, the result in assay [5], in assay [6], in assay [7] and in assay [8] was inactive.

Regarding `CCNC(=O)Nc1ccc(-c2cccc(-c3nc4c(C)cccc4[nH]3)c2)cc1`, the figures for the growth inhibition in assay [1] and in assay [4] were 34% and 91% (active), respectively. The figures for the inhibition in assay [2] and in assay [3] were 16% and -8%, respectively. Also, the outcome in assay [5], in assay [6], in assay [7] and in assay [8] was inactive.

In the case of `CC(Cc1ccc(OCc2ccccc2)cc1)Nc1nc2ccccc2c(=O)[nH]1` (stereo not given), the results for the growth inhibition in assay [1] and in assay [4] were 96% (active) and 98% (active), respectively. In addition, the results for the inhibition in assay [2] and in assay [3] were 2% and -1%, respectively. Further, the outcome in assay [5], in assay [6], in assay [7] and in assay [8] was inactive.

In the case of `O=C(Cc1ccc([N+](=O)[O-])cc1)N1CCc2cc3nccc(N4CCN5CCC[C@H]5C4)c3cc21`, the values for the growth inhibition in assay [1] and in assay [4] were 7% and 95% (active), respectively. The inhibition in assay [2] was -7%; in assay [3], -4%. The result in assay [5], in assay [6], in assay [7] and in assay [8] was inactive.

Take `c1ccc2c(c1)CN(CC1CC1)CC1(CCN(Cc3c[nH]c4cnccc34)CC1)O2`: the figures for the growth inhibition in assay [1] and in assay [4] were 14% and 101% (active), respectively. In addition, the inhibition in assay [2] is 30%; in assay [3], -1%. In addition, the result in assay [5], in assay [6], in assay [7] and in assay [8] was inactive.

As for `CC(C)NCc1cccc(-c2ccc(NC(=O)c3ccc(F)cc3)cc2)c1`, the growth inhibition in assay [1] is 3%; in assay [4] it was 92% (active). For the same compound, the inhibition was 7% in assay [2] and -1% in assay [3]. In addition, the outcome in assay [5], in assay [6], in assay [7] and in assay [8] was inactive.

For `Brc1ccc(Nc2ccnc3cc(-c4nccs4)ccc23)cc1Oc1ccnc2cc(-c3nccs3)ccc12`, the growth inhibition in assay [1] is 83% (active); in assay [4] it was 91% (active). The inhibition in assay [2] is 15%; in assay [3], -4%. Moreover, the result in assay [5], in assay [6], in assay [7] and in assay [8] was inactive.

Take `CCN1CCN(c2ccc(Nc3ccnc4ccc(Br)cc34)cc2)CC1`: the growth inhibition was 86% (active) in assay [1] and 98% (active) in assay [4]. In addition, the inhibition in assay [2] was 37%; in assay [3], 2%. For the same compound, the outcome in assay [5], in assay [6], in assay [7] and in assay [8] was inactive.

As to `Cc1ccccc1C1CCN(c2ncc(C(=O)NC3CC3)cc2Cl)CC1`, the growth inhibition in assay [1] and in assay [4] was 96% (active) each time. For the same compound, the inhibition was 22% in assay [2] and -1% in assay [3]. Further, the outcome in assay [5], in assay [6], in assay [7] and in assay [8] was inactive.

With `CCNc1cc(C)nc(Nc2ccc(NC(=O)Cc3ccc(OC)cc3)cc2)n1`, the growth inhibition in assay [1] was 47%; in assay [4] it was 101% (active). Also, the inhibition is 30% in assay [2] and -1% in assay [3]. Further, the result in assay [5], in assay [6], in assay [7] and in assay [8] was inactive.
